Source: PubChem BioAssay AID1566 (Sanford-Burnham Center for Chemical Genomics, 2009)
In all, about 290,000 compounds went through this assay and about 1,800 (0.62%) were called active. The sample holds actives, similar compounds and a random draw of the others, so the mix is not that of the screen. Values without a mark were called inactive. Rule as the data show it: active = inhibition above about 50%; inactive = the rest.

Experiment: inhibition of NOD2-driven NF-kB reporter – cell-based, luminescence, uHTS, HEK293 (AID 1566)
Conditions: HEK293 NOD2/NF-kB luciferase reporter, at 4 µM, hits give high values
With CC1CCN(S(=O)(=O)c2nnc(NC(=O)c3cccc([N+](=O)[O-])c3)s2)CC1 the inhibition was 37.1%. Work on CCCc1cc(=O)oc2cc(OCC(=O)NCc3ccccn3)ccc12 yielded an inhibition of 8.8%. For Cc1sc2ncnc(NCCc3ccc(S(N)(=O)=O)cc3)c2c1C, the inhibition was 55.7% (active). With O=C(Oc1c(Cl)cc(Cl)c2cccnc12)c1cccc([N+](=O)[O-])c1 the inhibition was 96.1% (active). With CCCC(=O)NC(c1ccc(C(C)C)cc1)c1ccc2cccnc2c1O (stereo not drawn) the inhibition was 21.9%. In the case of CCn1cc(S(=O)(=O)Nc2cc(C(=O)OC)ccc2C)cn1, the inhibition is reported as 8.3%. Work on O=c1cc(O)c2sc(Nc3cccc(C(F)(F)F)c3)nc2[nH]1 yielded an inhibition of 16.5%. For Cc1nc2scc(C)n2c(=O)c1S(=O)(=O)Nc1ccc(N2CCOCC2)cc1, the inhibition was 14.2%. Work on CCN(CC)CCn1c(=S)[nH]c2ccc(Br)cc2c1=O yielded an inhibition of 7.1%. CCOc1ccc(-c2ccc(SCC(=O)Nc3nnc(CC)s3)nn2)cc1 gave an inhibition of -117%. For CCSC1=C(C#N)C2(CCCCC2)C(C#N)C(=O)N1 (stereo not drawn), the inhibition was 10.3%. In the case of Cc1cc(-n2c(C)cc(C(=O)CSc3ncnc4ccccc34)c2C)no1, the inhibition is reported as 52.3% (active). For CCOC(=O)c1c(NC(=O)CSc2n[nH]c(-c3ccco3)n2)sc(C)c1C, the inhibition was 11.6%. Work on CC(C)(C)C(=O)C[n+]1cccc(C(N)=O)c1 yielded an inhibition of 12.8%. Compound O=C(CN(CC1CCCO1)C(=O)CCC(=O)Nc1ccccn1)NCC1CCCO1 (stereo not drawn) has an inhibition of 4.7%. For CCC(=O)C1CCCN(C(=O)c2ccc3nc(-c4cccc(OC)c4)oc3c2)C1 (stereo not drawn), the inhibition was -51.5%. COc1ccc(-n2c(C)cc(/C=C3/SC(=S)N(C)C3=O)c2C)cc1 gave an inhibition of 24.3%. For O=C1CCCN1CCC1CCN(C(=S)Nc2ccc(F)cc2)CC1, the inhibition was 1.1%. With NS(=O)(=O)c1ccc(CCNC(=O)c2cc(-c3ccc(Br)cc3)nc3ccccc23)cc1 the inhibition was -18.4%. Compound O=C(Nc1nccs1)c1ccc(N2CCOCC2)c([N+](=O)[O-])c1 has an inhibition of -39.7%. For Cc1cc2c(c(=O)o1)C(C(C)C)C(C#N)=C(N)O2 (stereo not drawn), the inhibition was 6.9%. With O=C(NCCNc1ccnc2cc(Cl)ccc12)c1ccccc1F the inhibition was 54.8% (active). Work on COc1cccc(CN2C(=O)C(C)N(C(=O)c3c(F)cccc3F)c3ccccc32)c1 (stereo not drawn) yielded an inhibition of 45.6%. Work on Cc1cccc(N2CCN(C(=O)CCCn3c(=S)[nH]c4cc5c(cc4c3=O)OCO5)CC2)c1C yielded an inhibition of 38.2%. CNC(C)C#Cc1ccc2c(=O)c3c(OC)cccc3oc2c1 (stereo not drawn) gave an inhibition of -33.5%. Compound Cc1cc2c(s1)c1cnn(Cc3ccccc3F)c(=O)c1n2C has an inhibition of 10.1%. In the case of N#Cc1cc(-c2ccccc2)nc(Oc2ccccc2)n1, the inhibition is reported as 10.8%. Cc1ccc(S(=O)(=O)Nc2nnc(C(C)(C)C)s2)cc1 showed an inhibition of 20.9%. With Cc1ccc(NS(=O)(=O)c2c(C)nc3sccn3c2=O)cc1C the inhibition was 12.9%. Compound O=C(NC1CCCCCCC1)c1cc(F)c(F)cc1Cl has an inhibition of -57.3%. For COC(=O)Cc1ccc(NC(=O)c2ccc(C(C)(C)C)cc2)cc1, the inhibition was 70.7% (active). For COc1ccc(NC(=O)c2ccc3c(c2)NC(=O)CS3)cc1S(=O)(=O)Nc1ccc(Br)cc1, the inhibition was 3.4%. S=C(Nc1cc(Cl)ccc1Cl)Nn1cnnc1 gave an inhibition of 16.1%. With CCN(CC)c1ccc2nc3ccccc3[n+](CC)c2c1 the inhibition was 74.8% (active). Work on O=C(NCCn1cccn1)c1ccc(OC2CCN(C(=O)C3CC3)CC2)cc1 yielded an inhibition of -27.2%. Compound COc1ccc(-n2c3c(cc(C(=O)NCc4ccco4)c2=O)C(=O)CC(C)(C)C3)cc1 has an inhibition of 10.7%. COc1ccc(O)c(-c2[nH]ncc2C(=O)c2cccc(C)c2)c1 gave an inhibition of 9.9%. With O=C1Nc2ccccc2S/C1=C\C(=O)N1CCCC1 the inhibition was -4%. For CCN(CCCNC(=O)C1CCN(S(=O)(=O)N2CCC3(CC2)OCCO3)CC1)c1ccccc1, the inhibition was 5.4%. Cc1cc[n+](C(C)C(=O)c2ccc(-c3ccccc3)cc2)cc1 (stereo not drawn) gave an inhibition of 22.5%. For CCc1ccc(NC(=S)N2CCC(NC(=O)c3ccccc3)CC2)cc1, the inhibition was 7.4%. COc1ccccc1CC(=O)Nc1ccc(NC(=O)c2cccs2)cc1 gave an inhibition of -13%. With C=CCN(c1ccc(C(=O)Nc2ccc(NC(C)=O)cc2)cc1)S(C)(=O)=O the inhibition was 15.2%. In the case of CC(C)c1ccc(C(C(=O)NC2CCCC2)N(C(=O)c2csnn2)C2CC2)cc1 (stereo not drawn), the inhibition is reported as 12.1%. For CCC(CNc1cc(OC)cc2cccnc12)NC1CCCCC1 (stereo not drawn), the inhibition was 74.6% (active). Work on CC(=O)Nc1ccccc1OCC(=O)N(Cc1ccccc1)C(C)C yielded an inhibition of 19.2%. Cc1oc(-c2ccccc2Cl)nc1CSc1nc2c(c(=O)[nH]1)CCC2 showed an inhibition of -2%. In the case of O=C(NCCCNc1ccnc2cc(Cl)ccc12)c1ccccc1F, the inhibition is reported as 28.3%.
